# Source: PubChem BioAssay (National Center for Advancing Translational Sciences (NCATS))
# HT1080-NT tox = kills 2HG-producing HT-1080-NT fibrosarcoma cells | HT-1080-NT fibrosarcoma viability, CellTiter-Glo ATP luminescence, 48 h | Potency, µM (top dose mostly 46.1 µM), actives largely listed as cytotoxic | hit rate 1.6% among 360,000;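 also: NT is the 2HG producing partner of a matched IDH1 knockdown line; nearly all actives have a fitted effect of over 55% in size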
#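 HT-1080-NT; 750 cells/well; 5% FBS RPMI; 48 h compound, 37 degrees C; CellTiter-Glo luminescence; curve fitting and curve-class assignment.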
# IL1B secr inh = blocks inflammasome-driven IL-1 beta release. THP-1 LPS/ATP IL-1B secretion, AlphaLISA, 16 h; stronger effect = lower value. hit rate 4.7% among 360,000. activity change, % at 57.5 µM. AID 743279; in the data active = activity change below about -50%; inconclusive = mostly about -30% to -49%
#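 THP-1 cells pretreated 1 hr with compounds (up to 57.5 uM final), then stimulated with LPS (250 ng/mL final) plus ATP (1.25 mM final); secreted IL-1B measured by AlphaLISA after 16 hr, decreased signal indicating inhibition.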
# TDP1 cell noCPT = qHTS for Inhibitors of human tyrosyl-DNA phosphodiesterase 1 (TDP1): qHTS in cells in absence of CPT; AID 686978, 2013; DT40 Tdp1-/- hTDP1 cells, no CPT, ATP luminescence, 48 h; Potency, µM (top dose mostly 46.2 µM), most hits filed as inhibitors; hit rate 15% among 420,000; also: nearly all actives have a fitted effect of over 55% in size
#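 Camptothecin absent (DMSO only). Human TDP1-complemented DT40 knockout cells, 400 cells/well, 37 °C for minimum 48 hr; ATP measured via CellTiter-Glo, 30 min dark incubation, luminescence.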
# HT1080 IDH1KD tx = HT-1080 IDH1 knockdown cell toxicity (counter line); HT-1080 IDH1 knockdown viability, ATP luminescence, 48 h; Potency, µM (highest dose often 46.1 µM), most hits filed as cytotoxic; hit rate 2% among 360,000
#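 Using the IDH1-knockdown HT-1080 line run in the same batch and compound series as the NT line, viability after 48 h at 37 °C was determined by CellTiter-Glo luminescence and expressed as % activity.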
# DT40 TDP1 CPT = growth inhibition of DT40 Tdp1-/-;hTDP1 cells with camptothecin (screen for TDP1 inhibitors); hit rate 12% among 420,000; chicken DT40 Tdp1-/-;hTDP1 cells + 20 nM CPT, ATP luminescence, 48 h; Potency, µM (titrated, usually from 46.2 µM), usual class: inhibitors; also: nearly all actives have a fitted effect of over 55% in size
#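 Chicken DT40 Tdp1-/- cells stably complemented with human TDP1 were seeded at 400 cells/well in medium containing 20 nM camptothecin, exposed to pin-transferred compounds, and grown at 37 °C for at least 48 hr. Viability was read as ATP luminescence.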
# Hits are given with their value; - = inactive; ? = inconclusive; . = not tested or not shown; [ ] = dose if it differs, or a comment. Most compounds without a hit are left out; they make up all but 19% or so of the library. Unless noted, calls follow the shape of the dose curve; as a rule, active = well fitted curve in the direction sought with a large enough effect; inconclusive = small, poorly fitted or top-dose-only effect, or another doubt; inactive = no such curve, though single readings can be large; an effect the other way counts as inactive or inconclusive.
SMILES,HT1080-NT tox,IL1B secr inh,TDP1 cell noCPT,HT1080 IDH1KD tx,DT40 TDP1 CPT
CCOC(=O)c1cc(-c2ccc(/C=N\n3cnnc3)o2)ccc1Cl,-,-,?,-,-
Cc1ccc(CN(Cc2ccco2)C(=O)COc2ccccc2C)cc1,.,.,16.4µM,.,20.6µM
NC(=O)C1CC(=O)N(c2ccc(OCc3ccccc3Cl)cc2)C1 (stereo unspecified),-,-,-,-,?
Nc1c(Cl)cc(Cl)cc1C(=O)OCC(=O)N1CCOCC1,-,-,-,-,-
CN(C)Cc1cc(C(F)(F)F)ccc1C(O)(c1ccccc1)c1ccccc1,-,-75,?,-,?
Cc1cc2nnn(-c3nnc(-c4ccccc4)c4ccccc34)c2cc1C,-,-,?,-,25.9µM
Cc1ccc(NS(=O)(=O)c2cccc(C(=O)NCC(c3cccs3)N(C)C)c2)cc1 (stereo unspecified),?,-,?,?,16µM
COc1ccccc1CC1(C)C(=O)Nc2c(Cl)cccc21 (stereo unspecified),-,-,?,-,?
COc1cc(OC)cc(-c2nc(-c3ccc(Br)cc3)no2)c1,-,-,-,-,-
CCc1cccc(NC(=O)Cn2c(=O)ccc3cc(S(=O)(=O)N4CCC(C)CC4)ccc32)c1,.,.,16.4µM,.,18.4µM
CCN1C(=O)[C@H]2[C@@H](c3ccc(Cl)cc3)N3C(=O)CN(CCOC)C(=O)[C@@]3(Cc3ccccc3)[C@H]2C1=O,-,-,-,-,-
CCOC(=O)C1CCCN(C(=O)c2ccc3nc(-c4ccc(OC)c(OC)c4)c(-c4ccc(OC)c(OC)c4)nc3c2)C1 (stereo unspecified),-,-,?,-,29µM
O=C(CCN1C(=O)/C(=C/c2ccc(F)cc2)SC1=S)N[C@@H](CO)Cc1ccccc1,-,-52,21µM,-,16µM
CCSc1ncc(Cl)c(C(=O)Nc2cccc(Cl)c2)n1,.,.,?,.,10.3µM
CCOC(=O)C1=CCN(S(=O)(=O)c2ccccc2C)C1c1cccc(Br)c1 (stereo unspecified),?,-,21µM,?,?
c1ccc2cc(OCc3nc4ccccc4[nH]3)ccc2c1,?,?,?,-[9.24 µM],?
COc1ccccc1Cc1c(-c2ccco2)nc2ccc(C)cn12,?,?,8.2µM,?,8.2µM
O=c1[nH]c(=S)[nH]cc1Oc1ccc(Br)cc1Br,-,-,-,-,-
O=C(CC12CC3CC(CC(C3)C1)C2)NC1CC1,-,-,-,-,-
C[C@H](CO)N1C[C@H](C)[C@@H](CN(C)Cc2ccncc2)Oc2c(NS(=O)(=O)c3cccs3)cccc2C1=O,-,-,-,-,-
COc1cc2c(cc1OC)CN(Cc1ccc(OC)c(C)c1OC)CC2,-,-,20.6µM,-,29.1µM
Cc1nc2nc(-c3cccs3)[nH]c2cc1Br,?,?,16µM,?,?
CCOc1ccc(CCNC(=O)c2ccc(OCc3c(C)noc3C)cc2)cc1OCC,?,-,20.6µM,-,25.9µM
Cc1ccc(CC(=O)Nc2cc(C)on2)cc1,-,-,-,-,-
O=C1CC(=C(c2ccccc2)c2ccccc2)C(=O)N1CCCN1CCN(c2cccc(Cl)c2)CC1,-,-,?,-,?
SMILES,HT1080-NT tox,IL1B secr inh,TDP1 cell noCPT,HT1080 IDH1KD tx,DT40 TDP1 CPT
CCCc1cc(C(=O)N2CCN(c3ccccc3C)CC2)cs1,-,-,?,-,-
CCCCN(C(=O)c1cc(CN2C(=O)c3ccccc3C2=O)ccc1OC)c1c(N)n(CC(C)C)c(=O)[nH]c1=O,-,-,-,-,-
COc1cccc(NC(=O)Cc2nc(-c3ccccc3)sc2-c2ccc(C)cc2)c1,-,-,16µM,-,?
COc1ccc(Cc2nc3ccc(C(=O)N4CCCC4)cc3o2)cc1,-,-,-,-,-
CCOC(=O)c1[nH]c(C)c(C(=O)OCc2ccccc2F)c1C,12µM,-,9.2µM,9.2µM,6.5µM
COc1ccc(N/C=C/C(=O)c2ccccc2)cc1,-,-,?,-,-
C[C@@H]1CN([C@@H](C)CO)C(=O)c2cc(C#Cc3cccc(F)c3)cnc2O[C@H]1CN(C)C(=O)C1CCCCC1,-,-,?,-,-
O=C1/C(=C/c2cccnc2)CCC/C1=C\c1cccnc1,?,-107,2.1µM,?,2.1µM
COc1ccc([C@H]2CC(=O)C=C(c3ccccc3)C2)cc1,-,-,?,-,-
COc1cccc(C(=O)Nc2ccccc2N2CCN(C(=O)c3ccccc3)CC2)c1,-,-,21µM,-,?
O=C1CC(c2nc(-c3ccc(Cl)cc3)no2)CN1c1ccc2c(c1)OCCO2 (stereo unspecified),.,.,-,.,-
COc1cc2c(cc1OC)CN(C(=O)c1cccc(S(=O)(=O)N3CCc4ccccc43)c1)CC2,-,?,16µM,-,21µM
CO[C@@H]1[C@@H](OC)[C@H](C)[C@@](O)(CC(=O)O)O[C@H]1[C@H](C)[C@H]1O[C@@]2(CC[C@@](C)([C@H]3CC[C@@](C)([C@@H]4O[C@@H]([C@H]5O[C@](C)(O)[C@H](C)C[C@@H]5C)C[C@@H]4OC4C[C@H](OC)[C@@H](OC)[C@H](C)O4)O3)O2)C[C@H](O)[C@H]1C (stereo partly specified),.,.,0.34µM,.,0.6µM
OC(COCc1ccc2c(c1)OCO2)CN1CCC(Cc2ccccc2)CC1 (stereo unspecified),-,-71,?,?,?
O=S(=O)(N/N=C/c1ccc2c(c1)OCCO2)c1ccccc1,-,-,-,-,-
CN(C(=O)c1cccc(NC(=O)Cc2ccc(NC(=O)C3CCN(C(=O)CCc4ccccc4)CC3)cc2)c1)C1CCCCC1,-,-,15µM,-,21µM
COc1cc(C(=O)NCC(=O)NCCN2C(=O)S/C(=C\c3ccccc3Cl)C2=O)cc(OC)c1OC,-,-,18µM,-,18µM
CCOC(=O)c1c(NC(=O)CCCOc2ccc(C(C)(C)C)cc2)sc2c1CCCC2,.,.,-,.,-
O=C(N=C1SC2CS(=O)(=O)CC2N1c1cccc(Cl)c1Cl)C1CC1 (stereo unspecified),-,-,-,-,-
Cc1ccccc1OCCOC(=O)c1c(-c2ccccc2)noc1C,7.3µM,-,18µM,5.8µM,7.3µM
Cc1ccc(CC(=O)NNC(=O)c2ccncc2)cc1C,-,-,?,-,?
CSC1=NC(C(Cl)(Cl)Cl)N=C(c2ccccc2)N1 (stereo unspecified),?,-,3.66µM,20.6µM,2.59µM
Clc1ccc2nnnc(-c3ccccc3)c2c1,?,-99.6,4.11µM,?,3.26µM
Cc1ccc(N2CCN(C(=O)C(=O)c3cccc([N+](=O)[O-])c3)CC2)cc1,-,-,?,-,?
CCOC(=O)C1CCN(C(=O)c2ccc(-n3ccc4ccccc43)s2)CC1,.,.,20.6µM,.,?
